# Test results: the supplement of paper PMC8728848
# The sample as a whole holds a higher share of the strongest signals than the screen did.
# B1: Surfactant Protein D (Human); Neck + Carbohydrate Recognition Domain (NCRD) (Homo sapiens) (protein)
# chain: MLLFLLSALVLLTQPLGYLEAEMKTYSHRTMPSACTLVMCSSVESGLPGRDRDGREGPRGEKGDPGLPGAAGQAGMPGQAGPVGPKGDNGSVGEPGPKGDTGPSGPPGPPGVPGPAGREGALGKQGNIGPQGKPGPKGEAGPKGEVGAPGMQGSAGARGLAGPKGERGVPGERGVPGNTGAAGSAGAMGPQGSPGARGPPGLKGDKGIPGDKGAKGESGLPDVASLRQQVEALQGQVQHLQAAFSQYKKVELFPNGQSVGEKIFKTAQFVKPFTEAQLLCTQAGGQLASPRSAAENAALQQLVVAKNEAAFLSMTDSKTEGKFTYPTGESLVYSNWAPGEPNDDGGSEDCVEIFTNGKWNDAACGEKRLVVCEF
# Assays:
# Experiment in all cases: glycan array binding signal (z-score within array); higher = stronger binding
# Settings in all cases: glycan notation: IUPAC condensed, linker removed; mutation: R343A
# [1] = target: Fuc(a1-2)Gal(b1-3)GalNAc(b1-3)Gal(a1-4)Gal(b1-4)Glc
# How it was run: (§1)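 Negative Z-scores can be read as non-binding. The Z-score is calculated within each array and then averaged across arrays of one protein sequence at different concentrations or buffers and across linkers. Arrays, 3228 in all, were curated from the Consortium for Functional Glycomics database and kept only where the protein sequence was available.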
# [2] = target: Fuc(a1-2)Gal(b1-3)GlcNAc(b1-3)Gal(b1-4)Glc
# How it was run: as §1
# Fuc(a1-2)Gal(b1-4)GlcNAc = target: Fuc(a1-2)Gal(b1-4)GlcNAc
# How it was run: as §1
# Fuc(a1-4)GlcNAc = target: Fuc(a1-4)GlcNAc
# How it was run: as §1
# Gal(a1-3)GalNAc = target: Gal(a1-3)GalNAc
# How it was run: as §1
# Gal(b1-3)Gal = target: Gal(b1-3)Gal
# How it was run: as §1
# [3] = target: Gal(b1-3)GlcNAc(b1-3)Gal(b1-4)Glc
# How it was run: as §1
# [4] = target: Gal(b1-4)GalNAc(a1-3)[Fuc(a1-2)]Gal(b1-4)GlcNAc
# How it was run: as §1
# Gal(b1-4)Glc = target: Gal(b1-4)Glc
# How it was run: as §1
# [5] = target: Gal3S(b1-3)[Fuc(a1-4)]GlcNAc
# How it was run: as §1
# [6] = target: GlcNAc(b1-3)Gal(b1-4)GlcNAc(b1-3)Gal(b1-4)GlcNAc
# How it was run: as §1
# Kdn(a2-3)Gal(b1-4)GlcNAc = target: Kdn(a2-3)Gal(b1-4)GlcNAc
# How it was run: as §1
# [7] = target: Man(a1-2)Man(a1-3)[Man(a1-2)Man(a1-6)]Man
# How it was run: as §1
# [8] = target: Man(a1-2)Man(a1-3)[Man(a1-2)Man(a1-6)]Man(a1-6)[Man(a1-2)Man(a1-2)Man(a1-3)]Man
# How it was run: as §1
# [9] = target: Man(a1-2)Man(a1-3)[Man(a1-2)Man(a1-6)]Man(a1-6)[Man(a1-2)Man(a1-2)Man(a1-3)]Man(b1-4)GlcNAc(b1-4)GlcNAc
# How it was run: as §1
# [10] = target: Man(a1-2)Man(a1-3)[Man(a1-6)]Man(a1-6)[Man(a1-2)Man(a1-3)]Man(b1-4)GlcNAc(b1-4)GlcNAc
# How it was run: as §1
# [11] = target: Man(a1-2)Man(a1-6)[Man(a1-3)]Man(a1-6)[Man(a1-2)Man(a1-2)Man(a1-3)]Man
# How it was run: as §1
# [12] = target: Man(a1-3)[Man(a1-6)]Man(a1-6)[Man(a1-2)Man(a1-3)]Man(b1-4)GlcNAc(b1-4)GlcNAc
# How it was run: as §1
# [13] = target: Neu5Ac(a2-3)Gal(b1-4)GlcNAc(b1-3)Gal(b1-4)[Fuc(a1-3)]GlcNAc
# How it was run: as §1
# [14] = target: Neu5Gc(b2-6)Gal(b1-4)GlcNAc
# How it was run: as §1
binder,measurement,setting,value
B1,glycan array binding signal (z-score),[1],-0.236
same,glycan array binding signal (z-score),[2],-0.397
same,glycan array binding signal (z-score),Fuc(a1-2)Gal(b1-4)GlcNAc,-0.207
same,glycan array binding signal (z-score),Fuc(a1-4)GlcNAc,-0.016
same,glycan array binding signal (z-score),Gal(a1-3)GalNAc,-0.163
same,glycan array binding signal (z-score),Gal(b1-3)Gal,-0.274
same,glycan array binding signal (z-score),[3],-0.279
same,glycan array binding signal (z-score),[4],-0.214
same,glycan array binding signal (z-score),Gal(b1-4)Glc,-0.341
same,glycan array binding signal (z-score),[5],0.046
same,glycan array binding signal (z-score),[6],-0.173
same,glycan array binding signal (z-score),Kdn(a2-3)Gal(b1-4)GlcNAc,-0.194
same,glycan array binding signal (z-score),[7],9.14
same,glycan array binding signal (z-score),[8],6.17
same,glycan array binding signal (z-score),[9],-0.269
same,glycan array binding signal (z-score),[10],9.15
same,glycan array binding signal (z-score),[11],2.79
same,glycan array binding signal (z-score),[12],6.5
same,glycan array binding signal (z-score),[13],-0.226
same,glycan array binding signal (z-score),[14],-0.326
